TGFb SMAD3 inh = TGF-b pathway inhibition. HepG2 CAGA-GFP TGF-b/SMAD3 reporter, GFP fluorescence, 18 h; TGF-beta stimulated, 500 pg/mL final. Potency, µM (series often up to 46.1 µM), for inactives: at the top dose activity, negative = inhibition, hits mostly inhibitors. hit rate 1.2% among 410,000; also: potency is read from the fitted curve at half-maximal effect; % is scaled to controls: 0 for no effect and ±100 for the full control effect; nearly all actives have a fitted effect of over 65% in size
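Inhibition was scored as loss of TGF-beta-induced (500 pg/mL final, 18 hours, 37 degrees C) GFP in HEPG2 cells carrying a CAGA-GFP reporter, in DMEM with 1% FBS. Well GFP was summed per cell; Activity was normalised to unstimulated and stimulated DMSO wells, then concentration-response fitting.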
HepG2 viability = counter-screen for TGF-b inhibitors: cytotoxicity in HepG2 cells. hit rate 0.76% among 410,000. Potency, µM (doses to about 46.1 µM), without a hit: at the highest dose activity change, negative = cytotoxicity, hits mostly cytotoxic. AID 588856. HepG2 CAGA-GFP viability, ATP luminescence, 18 h; also: potency is read from the fitted curve at half-maximal effect
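HepG2 CAGA-GFP cells (1000/well, DMEM with 1% FBS) received compound, then TGF-beta at 500 pg/mL final, and were incubated 18 hours at 37 degrees C. Viability was read by CellTiter-Glo luminescence. Media-only wells were set as complete cell-killing and DMSO as no toxicity.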
ATXN2 expr inh = ATXN2 expression inhibition. HEK-293 ATXN2-luciferase reporter, luminescence, 24 h. Potency, µM (series often up to 57 µM), for inactives: at the top dose activity change, negative = inhibition, most hits filed as inhibitors. hit rate 0.72% among 360,000; also: potency is read from the fitted curve at half-maximal effect; % is scaled to controls: 0 for no effect and ±100 for the full control effect; nearly all actives have a fitted effect of over 55% in size
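qHTS (up to 57 uM final) was run with 24 h compound exposure of reporter cells at 37 °C. Each well was multiplexed: SteadyGlo luminescence measured ATXN2-luciferase expression after a fluorogenic Gly-Phe-AFC viability readout (25 uM final).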
ATXN viability = reduces viability in counter-screen for ATXN expression inhibitors; S2 cells (HEK-293 line with an ATXN2-luciferase reporter) viability, CellTiter-Fluor protease fluorescence, 24 h; Potency, µM (series often up to 56.7 µM), usual class: cytotoxic; hit rate 0.49% among 400,000; also: potency is read from the fitted curve at half-maximal effect; nearly all actives have a fitted effect of over 40% in size
IL1B secr inh = inhibitors of inflammasome signaling (IL-1 beta secretion) | THP-1 LPS/ATP IL-1B secretion, AlphaLISA, 16 h; hits give low values | activity change, % at 57.5 µM | hit rate 4.7% among 360,000; in the data active = activity change below about -50%; inconclusive = mostly about -30% to -49%; also: % is scaled to controls: 0 for no effect and ±100 for the full control effect
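THP-1 cells pretreated 1 hr with compounds (up to 57.5 uM final), then stimulated with LPS (250 ng/mL final) plus ATP (1.25 mM final); secreted IL-1B measured by AlphaLISA after 16 hr, decreased signal indicating inhibition.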
* marks the source's active call; other numbers are inactive results; i = inactive; ? = inconclusive; nt = no result given; ! = not confirmed by another sample; [ ] = dose if it differs, or a comment. Sampled rows, rich in hits. Any-hit rate of the full collection: about 5.7%. Unless noted, calls follow the shape of the dose curve; as a rule, active = well fitted curve in the direction sought with a large enough effect; inconclusive = small, poorly fitted or top-dose-only effect, or another doubt; inactive = no such curve, though single readings can be large; an effect the other way counts as inactive or inconclusive.

SMILES | TGFb SMAD3 inh | HepG2 viability | ATXN2 expr inh | ATXN viability | IL1B secr inh
CCCN1C(=O)/C(=C/c2ccc(C)s2)SC1=Nc1ccc(OC)cc1 | 3% | -4% | -10% | i | -11
C#CC[N+](C)(C)CC#Cc1ccccc1 | 5% | -5% | -18% | i | -66*
COc1cc(Cl)c(NC(=O)CN2C(=O)c3cccnc3Sc3ccccc32)c(OC)c1 | nt | 1% | nt | nt | nt
C/C=C1\COC(C(=O)NCc2ccncc2)(C(F)(F)F)C=C1C=C1CCCCC1 (centres undefined) | 10µM* | -27% | -14% | i | 95
CCOC(=O)C(CC)Sc1ncnc2sc3c(c12)CCCC3 (centres undefined) | 9% | -1% | -3% | i | nt
Cc1cc2c(cc1C)N[C@]1(C[C@H]3CCCC(=O)N4CC[C@@H](C1)[C@@H]34)C(=NC(C)(C)CC(C)(C)C)N2 | ? | 10µM*! | -16% | ? | 41
C=CCN=c1scc(-c2ccco2)n1/N=C/c1ccc(O)c(O)c1O | -32% | -30% | -3% | ? | -51*
CCOc1ccccc1C1c2cc3c(cc2OC(C)(N2CCCC2)C1C)OCO3 (centres undefined) | -12% | 5% | 2% | i | 9
Cc1cc(C)c2cc(C#N)c(NCCOC(=O)c3ccccc3C)nc2c1 | -6% | 0% | -2% | i | -60*
N#CC1=C(N)OC2=C(CC/C2=C\c2ccccc2Cl)C1c1ccccc1Cl (centres undefined) | 11µM* | -28% | nt | nt | -68*
O=C(Nc1nc2c(F)cc(F)cc2s1)C1CCN(C(=O)c2ccc(F)cc2)CC1 | -8% | -4% | 15% | i | 10
Cc1cccc(C(=O)N2CCN(c3ncnc4c3cnn4-c3ccccc3)CC2)c1 | 10% | 3% | -7% | i | -57*
O=c1c(Cl)c(Cl)cnn1Cc1nnc(-c2ccccc2Br)o1 | 16µM* | -85% | ? | nt | -96*
NC(=O)CC(NC(=O)Cc1ccc(Br)cc1)c1ccc(N2CCN(c3ccc(F)cc3)CC2)c([N+](=O)[O-])c1 (centres undefined) | ? | 11µM* | ? | ? | 4
COc1ccc(CN2CCOc3ccc(C(O)c4cccnc4)cc3C2)c(F)c1 (centres undefined) | nt | nt | nt | i | nt
COc1ccc(OCC(=O)N2CCN(c3nnc(-c4ccc(C)cc4)c4ccccc34)CC2)cc1 | -27% | 3% | ? | ? | -84*
Cc1cc(NCC2CCCCC2)nc2ccccc12 | 10% | -51% | -13% | i | -100*
O=C(/C=C/c1cccc(Br)c1)NC1CCN(Cc2ccccc2)CC1 | 17% | -50% | -37% | i | -78*
Cc1cc(=O)n(Cc2cccc(Br)c2)c2c1c(C)nn2-c1ccccc1 | 8% | 3% | 12% | i | nt
CN1CCCc2cc(/C=C/c3ccnc4ccccc34)ccc21 | 118% | -55% | nt | nt | nt
O=C(C1COc2ccccc2O1)N1CCN(c2ccc([N+](=O)[O-])cc2)CC1 (centres undefined) | -27% | -10% | -16% | i | -84*
COc1ccccc1N(C(=O)CCl)c1cn(C(C)=O)c2ccccc12 | 11µM* | 11µM* | nt | 6.3µM* | -60*
COc1ccccc1CNC(=O)c1cc(-c2ccc(F)cc2OC)n[nH]1 | -1% | -37% | -17% | i | -51*
CCC(C)[C@H]1CNCCN1CCc1cc(C(F)(F)F)cc(C(F)(F)F)c1 (some centres undefined) | ? | -108% | ? | ? | -66*
O=C(O)C1(Cc2cccc(Nc3nccs3)n2)CCC(Oc2cccc(Cl)c2F)CC1 (centres undefined) | nt | nt | 14% | nt | nt
SMILES | TGFb SMAD3 inh | HepG2 viability | ATXN2 expr inh | ATXN viability | IL1B secr inh
COc1ccc2[nH]c(=O)c(CN(C3CCCCC3)C(c3nnnn3Cc3ccco3)C(C)C)cc2c1 (centres undefined) | ? | 3% | -28% | ? | -93*
CC1CN(S(=O)(=O)c2cccc(C(F)(F)F)c2)CC(C)O1 (centres undefined) | -1% | 9% | -11% | i | 12
CCOC(=O)c1cc(-c2ccccc2)n(CC(=O)NCc2ccccc2OC)c1C | 0% | -7% | nt | nt | nt
CCN(CC)CCN(C(=O)c1cc2c(ccc3ccccc32)oc1=O)c1nc2cc3c(cc2s1)OCCO3 | 13µM* | -84% | -8% | i | -61*
COc1cc(-c2noc(CCC(=O)Nc3cc(C)ccc3C)n2)cc(OC)c1OC | ? | -5% | -4% | ? | nt
Cc1ccc2sc(N(Cc3cccnc3)C(=O)CCOc3ccccc3)nc2c1C | 0% | -34% | nt | nt | nt
CC(C)(C)n1ncc2c(=O)n(Cc3ccccc3SC(F)(F)F)cnc21 | ? | -21% | nt | nt | nt
CC(C)OCCCn1c(=O)c2ccccc2n2c(-c3cc(Cl)ccc3O)nnc12 | -22% | -22% | 4% | i | nt
COc1cc(/C=C(/C#N)C(=O)NCCc2c[nH]c3ccccc23)ccc1OCc1ccccc1F | 1% | -21% | 7.1µM* | 10µM* | 10
COc1cccc(CNc2nc(-c3cccnc3)nc3ccccc23)c1 | -1% | 9% | -5% | i | -93*
Cc1ccc(N(C(=O)CNC(=O)c2ccco2)C(C(=O)NC2CCCCC2)c2cccnc2)cc1C (centres undefined) | -3% | -2% | 7% | i | -13
COCCn1c(CNC(=O)c2ccccc2C)nc2cccnc21 | -17% | -9% | nt | nt | nt
COc1cc(-c2cc(C)c3cccc(OC)c3n2)cc2c1OCCN(C(=O)CCn1nc(C)cc1C)C2 | nt | nt | nt | i | nt
Cc1cc(NCc2ccccn2)n2nc(C)c(-c3ccc(Cl)cc3)c2n1 | ? | 14µM* | ? | i | ?
O=C(N/N=C/c1cccs1)c1cc(-c2ccc3ccccc3c2)n[nH]1 | ? | -41% | -11% | i | ?
COC(=O)C(Cc1c[nH]c2ccccc12)NC(=O)c1ccc2nc[nH]c2c1 (centres undefined) | -1% | 0% | 63% | i | -68*
COc1cccc(C(=O)C2CCCN(Cc3cccn3-c3ccccn3)C2)c1 (centres undefined) | 8% | -18% | -22%[11.3 µM] | i | ?
COc1ccc(CN(CCC(c2ccccc2)C2CCOC(C)(C)C2)C(C)=O)cc1 (centres undefined) | ? | -40% | -30% | i | ?
CN(C)c1cc(F)c(C=O)cc1F | 0% | 6% | nt | nt | nt
Cc1ccc(C#N)c(SCc2ccccc2F)n1 | -3% | 40% | -13% | i | -3
O=C(CN1CCCN(S(=O)(=O)c2ccc(Br)s2)CC1)Nc1ccc(Cl)cc1 | 5% | -41% | ? | i | -76*
O=C(CCl)Nc1cccc(S(=O)(=O)NC2=NCCC2)c1 | 11µM* | 14µM* | nt | nt | -99*
O=C(COC(=O)c1cccs1)Nc1nc(-c2ccccc2)cs1 | 2% | 1% | 19% | i | -5
Cc1ccccc1NC(=S)NCCC(c1ccccc1)c1ccccc1 | ? | -12% | ? | i | -62*
Cn1nc(C(C)(C)C)cc1NC(=O)Nc1cc(Cl)cc(Cl)c1 | ? | 16µM* | -37% | i | -98*
COc1cccc(Nc2c(C(N)=O)cnc3c(C)cc(S(=O)(=O)c4cccc(C(=O)N(C)C)c4)cc23)c1 | nt | nt | -14%[25.6 µM] | nt | nt
Cc1ccc2c(CN3CCN(C(=O)c4ccc(Br)cc4)CC3)cc(=O)oc2c1 | ? | -26% | nt | nt | nt
